This is a sample that favours compounds with a hit; in the whole collection about 3.1% have one here.
OvCa metastasis – Primary qHTS assay for Inhibitors of ovarian cancer metastasis using an organotypic tumor microenvironment (TME) model. SKOV3ip1-GFP adhesion/invasion on 3D omental model, fluorescence. Potency, µM (top dose mostly 45.8 µM), inactives show at the highest dose activity change, negative = inhibition, most hits filed as inhibitors. 0.1% of 46,000 active. AID 1963576, 2024;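 further: plate controls were DMSO wells for no effect and tomatine positive control wells for full effect; nearly all actives have a fitted effect of over 65% in size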
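A 3D layer of primary human omental fibroblasts, mesothelial cells, fibronectin and collagen I, grown 48 hr, received SKOV3ip1-GFP cells in serum-free medium plus compounds at 0.36-46 umol/L. After 2 hr RT and 16 hr 37 C, fixed adherent GFP cells were counted; normalized to DMSO and tomatine.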
p53null 39C tox – qHTS Screen for Compounds that Selectively Target Cancer Cells with p53 Mutations: Cytotoxicity of p53 Null Cells at the Nonpermissive Temperature; AID 904, 2007; Potency, µM (highest dose often 46.1 µM), for the others: at the top dose activity, negative = cell killing, actives largely listed as cytotoxic; 0.97% of 55,000 active; H1299 p53-null (neo) cells, 39C, ATPlite viability, 24 h;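 further: 0% = DMSO only and -100% = full killing by 100 µM tamoxifen; nearly all actives have a fitted effect of over 50% in size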
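Temperature-shift cytotoxicity format: compound titrations on p53-null or A138V-expressing H1299 cells held 24 hr at 39C, cell ATP then measured, AC50 from Hill model.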
p53null 32C tox – qHTS Screen for Compounds that Selectively Target Cancer Cells with p53 Mutations: Cytotoxicity of p53 Null Cells at the Permissive Temperature. 0.62% of 55,000 active. Potency, µM (highest dose often 46.1 µM), without a hit: top-dose activity change, negative = cytotoxicity, most hits filed as cytotoxic. H1299-neo p53 null cells, ATP luminescence, 24 h, 32C;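 further: 0% = DMSO only and -100% = full killing by 100 µM tamoxifen; nearly all actives have a fitted effect of over 55% in size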
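ATP-content luminescence in p53-null H1299-neo cells after 24 h compound exposure (up to 46 uM) at 32C permissive temperature; 0% and 100% killing set by DMSO and 100 uM tamoxifen; Hill-equation AC50.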
mTORC1 inh – Acumen qHTS Assay for Inhibitors of the mTORC1 Signaling Pathway in MEF (Tsc2-/-, p53-/-) Cells: Sytravon | Tsc2-/- p53-/- MEF, phospho-rpS6 immunofluorescence/PI, 24 h | Potency, µM (highest dose often 38.3 µM), for inactives: at the highest dose activity change, negative = inhibition, most hits filed as inhibitors | 0.78% of 44,000 active;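 further: plate controls were DMSO for no effect and rapamycin for full effect; nearly all actives have a fitted effect of over 50% in size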
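Immunofluorescence of rpS6 phosphorylation in Tsc2-/-, p53-/- MEFs after 24 h compound exposure, normalized to propidium iodide signal. Activity is expressed as % positive cells, thresholded with 7.5 nM rapamycin.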
S16 F2sN tox – Cell viability qHTS assay in S16 Pmp22-F2sN cells | S16 Pmp22-F2sN Schwann cells viability, CellTiter-Glo, 24 h | Potency, µM (doses to about 57.5 µM), inactives show top-dose activity change, negative = cytotoxicity, hits mostly cytotoxic | 0.48% of 43,000 active; further: nearly all actives have a fitted effect of over 65% in size
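Luminescence from CellTiter-Glo, read by CCD camera after a 15 min room-temperature incubation, served as the viability signal. Reporter Schwann cells (S16 Pmp22-F2sN) had been treated with pin-transferred compounds for 24 h at 37C.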
PMP22 txn – Cell-based coincidence reporter assay to measure PMP22 gene transcription in S16 Pmp22-F2sN cells - Primary screen | S16 Pmp22-F2sN Schwann cells (luciferase reporters placed in the Pmp22 gene), FLuc/NLuc coincidence luminescence, 24 h | Potency, µM (doses to about 57.5 µM), without a hit: at the highest dose activity change, negative = inhibition, hits mostly inhibitors | 2% of 43,000 active | AID 1508649, 2021; active means clear falling dose curves in both reporters; inconclusive means both reporters move, but less clearly or upward; inactive means either reporter flat; the % is the NLuc reporter signal
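qHTS, 1536-well. Cells seeded, compounds added by pin tool, 24 h 37C. Nano-Glo reagent 1 (lysis/FLuc), 10 min RT, read; Stop&Glo, 10 min RT, read NLuc.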
Starred values were filed as active, the others as inactive; i = inactive; ? = inconclusive; · = no result shown. Unless noted, the call rests on the fitted dose curve; in most records, active means well fitted curve in the direction sought with a large enough effect; inconclusive means small, poorly fitted or top-dose-only effect, or another doubt; inactive means no such curve, though single readings can be large; an effect the other way counts as inactive or inconclusive. Unless noted, on the % scale 0 is the no-effect control and ±100 the full control effect; potency means the concentration at half of the fitted maximal effect.

SMILES	OvCa metastasis	p53null 39C tox	p53null 32C tox	mTORC1 inh	S16 F2sN tox	PMP22 txn
Cc1ccc(-c2nc(Cn3c(SCc4ccc(F)cc4)nc4cccnc43)c(C)o2)cc1	-22%	-14%	-1%	-8%	-18%	7.4µM*
CCOc1ccc(-c2cnc(NCc3ccc(C(F)(F)F)cc3)n2C)cc1	-17%	?	?	18µM*	-12%	?
Cc1ccc(NC(=O)NCC2CCN(Cc3cccc(Cl)c3)CC2)cc1Cl	i	?	-6%	10µM*	?	?
COC(=O)c1ccc2c(C(=Nc3ccc(N(C)C(=O)CN4CCN(C)CC4)cc3)c3ccccc3)c(O)[nH]c2c1	-3%	·	·	·	·	·
COc1cc(C2CC(=O)c3c([nH]c(C(=O)OCc4ccc(C)cc4)c3C)C2)cc(OC)c1OC (stereo unspecified)	i	?	9%	-2%	-3%	?
Cc1ccc(Nc2ncnc3c2nc2n3CCCC2)c(Br)c1	-6%	11µM*	?	-1%	-5%	-4%
COc1ccc(C)cc1Nc1nc(N)c2cc(OC)c(OC)cc2n1	?	10µM*	?	?	?	?
CC(C)c1ccc(C(=O)CC2(O)C(=O)N(CCc3ccccc3)c3ccc(Cl)cc32)cc1 (stereo unspecified)	-16%	13µM*	68%	-26%	24%	?
CCOc1ccccc1CNC(=O)CSc1nnc(C)c2c(C)n(-c3ccccc3)nc12	-3%	10%	6%	-12%	0%	-27%
CNC(=O)c1cc2ccccc2o1	·	21%	-8%	·	·	·
Cc1cc(C)c(S(=O)(=O)NCCc2csc3nc(-c4ccc(Cl)cc4)nn23)c(C)c1	i	20µM*	46%	-3%	?	?
Cc1ccc(NC(=O)CSc2ncc3c(n2)-c2ccc(Cl)cc2N(C)S3(=O)=O)cc1F	6%	-3%	1%	-8%	10%	?
O=C(NCCCN1CCN(c2ccccc2F)CC1)c1cc2c(s1)-c1ccccc1OC2	?	32µM*	7%	?	-1%	?
CCNC(=O)c1noc(-c2cc(C(C)C)c(O)cc2O)c1-c1ccc(CN2CCOCC2)cc1	35%	·	·	·	·	·
Cc1cccc(N(C)c2nc3ccccc3c3nnc(C)n23)c1	-23%	9%	10%	-2%	20%	-22%
COc1cccc2c1C(=O)c1c(O)c3c(c(O)c1C2=O)C[C@@](O)(C(C)=O)C[C@H]3O[C@H]1C[C@H](N)[C@H](O)[C@H](C)O1	2%	·	·	·	·	·
CC(C)OCCCN1C(=O)c2[nH]nc(-c3ccccc3O)c2C1c1ccc(OCc2ccccc2)cc1 (stereo unspecified)	?	13µM*	48%	?	?	?
Cn1cc(-c2cnn3c(N)c(Br)c([C@H]4CCCNC4)nc23)cn1	18%	·	·	·	·	·
COc1ccc(OC)c(C2CC(=O)c3c([nH]c(C(=O)OCc4ccc(C)cc4)c3C)C2)c1 (stereo unspecified)	i	1%	19%	6.6µM*	?	-16%

Screens deposited in PubChem BioAssay by National Center for Advancing Translational Sciences (NCATS).
